The target in experiment [1] is T1, Ephrin type-A receptor 3 (Homo sapiens) (UniProt P29320).
T1 sequence (whole entry): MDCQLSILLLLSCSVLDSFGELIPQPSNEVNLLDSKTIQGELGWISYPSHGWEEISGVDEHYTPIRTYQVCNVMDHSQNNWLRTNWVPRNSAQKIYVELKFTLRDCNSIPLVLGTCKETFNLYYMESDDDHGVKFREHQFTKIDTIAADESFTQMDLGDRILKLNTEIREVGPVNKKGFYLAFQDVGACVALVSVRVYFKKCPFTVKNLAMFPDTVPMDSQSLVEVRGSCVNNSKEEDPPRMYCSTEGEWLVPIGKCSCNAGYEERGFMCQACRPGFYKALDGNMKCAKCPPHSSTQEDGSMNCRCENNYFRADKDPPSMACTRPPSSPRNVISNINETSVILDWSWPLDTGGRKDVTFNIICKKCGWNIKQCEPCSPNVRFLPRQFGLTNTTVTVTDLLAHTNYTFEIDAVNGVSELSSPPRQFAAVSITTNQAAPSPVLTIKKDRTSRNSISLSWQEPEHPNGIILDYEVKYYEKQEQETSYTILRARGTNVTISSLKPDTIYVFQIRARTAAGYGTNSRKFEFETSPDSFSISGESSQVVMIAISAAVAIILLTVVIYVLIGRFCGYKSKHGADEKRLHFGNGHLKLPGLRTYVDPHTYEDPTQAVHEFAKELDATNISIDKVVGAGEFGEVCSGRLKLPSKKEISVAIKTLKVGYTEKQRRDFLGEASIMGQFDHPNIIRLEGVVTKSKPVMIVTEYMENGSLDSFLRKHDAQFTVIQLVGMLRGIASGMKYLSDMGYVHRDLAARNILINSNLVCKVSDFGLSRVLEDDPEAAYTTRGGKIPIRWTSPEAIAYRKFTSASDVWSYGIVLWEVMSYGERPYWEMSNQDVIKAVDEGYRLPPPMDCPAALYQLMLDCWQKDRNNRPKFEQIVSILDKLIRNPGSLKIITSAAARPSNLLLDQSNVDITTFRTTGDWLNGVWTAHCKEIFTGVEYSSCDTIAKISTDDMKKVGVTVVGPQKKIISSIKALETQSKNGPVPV
As to conditions: at 10 µM.

Experiment [2] concerns the target Ephrin type-A receptor 4 (Homo sapiens) (UniProt P54764). As to conditions: at 1 µM.
For experiment [3] the target is unchanged. As to conditions: at 10 µM.
Experiment [4] addresses Ephrin type-A receptor 5 (Homo sapiens) (UniProt P54756). As to conditions: at 1 µM.
Experiment [5] has the same target. The conditions noted are these: at 10 µM.
Experiment [6] addresses Ephrin type-A receptor 7 (Homo sapiens) (UniProt Q15375). The conditions noted are these: at 1 µM.
Experiment [7] shares this target. The conditions noted are these: at 10 µM.
The target in experiment [8] is T2, Ephrin type-A receptor 8 (Homo sapiens) (UniProt P29322).
T2 sequence (whole entry): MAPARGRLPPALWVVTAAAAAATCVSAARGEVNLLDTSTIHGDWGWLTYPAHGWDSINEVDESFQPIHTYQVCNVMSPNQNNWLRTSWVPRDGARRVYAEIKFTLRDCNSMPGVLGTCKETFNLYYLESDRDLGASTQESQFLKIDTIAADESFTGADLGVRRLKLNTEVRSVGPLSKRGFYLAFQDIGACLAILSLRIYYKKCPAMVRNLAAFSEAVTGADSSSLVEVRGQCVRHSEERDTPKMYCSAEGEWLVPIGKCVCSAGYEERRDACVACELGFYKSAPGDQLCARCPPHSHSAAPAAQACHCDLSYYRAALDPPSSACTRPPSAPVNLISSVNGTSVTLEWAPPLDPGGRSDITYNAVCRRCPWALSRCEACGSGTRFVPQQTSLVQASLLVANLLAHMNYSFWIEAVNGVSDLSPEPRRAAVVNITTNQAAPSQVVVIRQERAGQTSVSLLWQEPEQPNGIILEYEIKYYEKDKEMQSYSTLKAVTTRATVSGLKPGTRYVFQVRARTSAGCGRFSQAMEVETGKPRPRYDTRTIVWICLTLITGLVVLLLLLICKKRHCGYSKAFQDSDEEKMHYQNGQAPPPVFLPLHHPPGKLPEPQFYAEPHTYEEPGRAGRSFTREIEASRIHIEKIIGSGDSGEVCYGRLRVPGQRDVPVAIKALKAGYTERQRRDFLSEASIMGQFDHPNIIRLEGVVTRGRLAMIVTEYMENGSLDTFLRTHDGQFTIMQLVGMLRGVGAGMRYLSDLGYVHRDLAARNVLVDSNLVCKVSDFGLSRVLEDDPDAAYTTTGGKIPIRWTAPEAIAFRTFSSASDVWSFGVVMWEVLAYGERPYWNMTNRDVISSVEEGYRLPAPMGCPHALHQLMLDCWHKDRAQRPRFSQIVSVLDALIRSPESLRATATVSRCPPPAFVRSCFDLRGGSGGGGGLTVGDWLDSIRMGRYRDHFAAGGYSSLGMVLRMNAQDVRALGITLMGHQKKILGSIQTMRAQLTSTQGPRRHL
As to conditions: at 1 µM.

Experiment [9] addresses T2, Ephrin type-A receptor 8 (Homo sapiens). As to conditions: at 10 µM.

Ephrin type-A receptor 4 (Homo sapiens), sequence (P54764 whole entry): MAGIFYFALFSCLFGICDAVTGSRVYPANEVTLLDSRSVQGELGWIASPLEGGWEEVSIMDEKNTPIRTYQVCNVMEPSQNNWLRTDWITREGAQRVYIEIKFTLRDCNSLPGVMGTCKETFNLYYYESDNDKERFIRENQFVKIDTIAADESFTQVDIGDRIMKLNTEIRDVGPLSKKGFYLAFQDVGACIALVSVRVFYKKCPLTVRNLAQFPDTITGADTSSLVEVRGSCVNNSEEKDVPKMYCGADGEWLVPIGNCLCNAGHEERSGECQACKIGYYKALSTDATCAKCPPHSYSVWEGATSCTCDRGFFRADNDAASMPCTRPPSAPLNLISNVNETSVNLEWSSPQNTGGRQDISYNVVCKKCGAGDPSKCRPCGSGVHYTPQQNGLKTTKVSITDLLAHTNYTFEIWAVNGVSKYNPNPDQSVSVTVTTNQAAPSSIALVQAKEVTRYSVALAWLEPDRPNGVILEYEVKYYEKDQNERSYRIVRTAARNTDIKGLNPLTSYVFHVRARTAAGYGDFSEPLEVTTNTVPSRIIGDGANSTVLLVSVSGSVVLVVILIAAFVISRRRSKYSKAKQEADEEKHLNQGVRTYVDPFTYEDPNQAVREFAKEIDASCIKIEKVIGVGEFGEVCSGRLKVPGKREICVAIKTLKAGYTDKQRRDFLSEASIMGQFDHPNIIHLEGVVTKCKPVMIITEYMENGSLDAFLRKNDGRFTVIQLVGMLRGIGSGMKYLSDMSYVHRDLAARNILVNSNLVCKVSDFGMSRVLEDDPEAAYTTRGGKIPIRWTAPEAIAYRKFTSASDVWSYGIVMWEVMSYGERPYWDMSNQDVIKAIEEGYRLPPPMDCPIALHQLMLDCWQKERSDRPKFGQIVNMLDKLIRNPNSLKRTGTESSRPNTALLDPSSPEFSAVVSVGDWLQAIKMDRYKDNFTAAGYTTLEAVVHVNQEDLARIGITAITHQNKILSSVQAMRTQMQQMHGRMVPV
Ephrin type-A receptor 5 (Homo sapiens), sequence (P54756 whole entry): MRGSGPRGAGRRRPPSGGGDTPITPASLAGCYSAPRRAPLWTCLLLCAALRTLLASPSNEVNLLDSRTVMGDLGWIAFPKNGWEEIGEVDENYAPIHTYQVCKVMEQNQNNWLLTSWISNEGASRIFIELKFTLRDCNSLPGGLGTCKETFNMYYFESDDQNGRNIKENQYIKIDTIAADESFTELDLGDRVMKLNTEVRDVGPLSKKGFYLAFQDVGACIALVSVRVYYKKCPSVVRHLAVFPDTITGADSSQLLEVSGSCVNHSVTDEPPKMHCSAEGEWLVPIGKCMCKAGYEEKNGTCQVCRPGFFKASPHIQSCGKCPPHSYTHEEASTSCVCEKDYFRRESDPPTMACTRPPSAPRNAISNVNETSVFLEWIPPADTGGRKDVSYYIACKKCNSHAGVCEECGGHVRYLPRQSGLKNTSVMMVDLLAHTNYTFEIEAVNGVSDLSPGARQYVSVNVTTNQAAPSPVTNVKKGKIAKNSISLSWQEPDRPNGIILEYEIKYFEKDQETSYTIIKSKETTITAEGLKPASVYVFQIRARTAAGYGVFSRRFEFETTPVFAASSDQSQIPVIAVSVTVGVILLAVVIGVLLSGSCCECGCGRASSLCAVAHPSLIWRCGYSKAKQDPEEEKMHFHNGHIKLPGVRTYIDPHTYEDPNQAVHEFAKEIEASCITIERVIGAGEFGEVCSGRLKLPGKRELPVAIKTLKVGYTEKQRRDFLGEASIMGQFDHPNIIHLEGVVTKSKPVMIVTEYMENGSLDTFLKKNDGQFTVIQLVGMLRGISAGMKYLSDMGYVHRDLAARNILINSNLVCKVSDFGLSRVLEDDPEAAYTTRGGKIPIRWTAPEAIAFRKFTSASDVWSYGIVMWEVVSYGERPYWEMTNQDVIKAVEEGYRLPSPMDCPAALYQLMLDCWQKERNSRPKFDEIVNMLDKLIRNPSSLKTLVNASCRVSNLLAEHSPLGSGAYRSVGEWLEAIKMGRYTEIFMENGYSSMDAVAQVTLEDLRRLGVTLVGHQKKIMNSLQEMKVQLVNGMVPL
Ephrin type-A receptor 7 (Homo sapiens), sequence (Q15375 28-998 limits assumed): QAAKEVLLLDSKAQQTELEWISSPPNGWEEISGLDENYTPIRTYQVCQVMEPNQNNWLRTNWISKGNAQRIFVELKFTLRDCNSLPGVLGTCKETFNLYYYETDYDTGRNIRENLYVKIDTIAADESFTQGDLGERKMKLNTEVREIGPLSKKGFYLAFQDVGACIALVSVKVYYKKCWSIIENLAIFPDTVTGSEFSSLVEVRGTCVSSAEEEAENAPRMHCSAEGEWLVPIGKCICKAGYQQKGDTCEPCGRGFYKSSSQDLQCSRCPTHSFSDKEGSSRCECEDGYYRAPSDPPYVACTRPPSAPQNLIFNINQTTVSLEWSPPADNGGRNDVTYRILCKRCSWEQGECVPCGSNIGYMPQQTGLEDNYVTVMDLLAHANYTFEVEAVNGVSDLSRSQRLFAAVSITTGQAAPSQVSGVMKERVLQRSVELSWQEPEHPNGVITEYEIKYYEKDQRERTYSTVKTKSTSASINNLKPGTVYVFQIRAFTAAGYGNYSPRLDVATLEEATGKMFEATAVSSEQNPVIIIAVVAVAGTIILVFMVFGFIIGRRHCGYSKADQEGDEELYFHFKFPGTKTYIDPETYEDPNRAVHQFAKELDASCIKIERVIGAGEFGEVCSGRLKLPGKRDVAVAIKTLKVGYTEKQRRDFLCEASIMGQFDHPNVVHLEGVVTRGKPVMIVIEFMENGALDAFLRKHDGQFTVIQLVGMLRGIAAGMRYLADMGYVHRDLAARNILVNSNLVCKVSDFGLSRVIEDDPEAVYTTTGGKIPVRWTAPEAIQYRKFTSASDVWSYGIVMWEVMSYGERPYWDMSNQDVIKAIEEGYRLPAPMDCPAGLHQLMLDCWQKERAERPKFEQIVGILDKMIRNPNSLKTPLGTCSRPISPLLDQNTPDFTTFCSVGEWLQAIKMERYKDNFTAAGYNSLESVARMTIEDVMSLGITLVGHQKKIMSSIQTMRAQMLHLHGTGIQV

What is called residual activity is the signal under treatment as a percentage of the control signal. Turning to `COc1cc2ncnc(N3CCN(C(=O)Nc4ccc(Oc5ccccc5)cc4)CC3)c2cc1OC`, the residual activity in experiment [1] was 112%; in experiment [2], 99%; in experiment [3], 101%; in experiment [4], 117%; in experiment [5], 124%; in experiment [6], 95%. In addition, the residual activity stood at 93% in experiment [7], 87% in experiment [8] and 99% in experiment [9].

(Values after ChEMBL document CHEMBL2218924, “A broad activity screen in support of a chemogenomic map for kinase signalling research and drug discovery” (Biochem J, 2013).)
